Source: PubChem BioAssay (NCI)
The panel holds about 79,000 compounds, 15% with a hit somewhere; the sample as a whole holds those more often. Rule as the data show it: active = growth inhibition above about 70%; inactive = the rest.

How the values were obtained:
[1] = NCI Yeast Anticancer Drug Screen. Data for the rad50 strain (AID 155);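 also: 0% = growth of vehicle-only cultures of the same strain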; conditions: S. cerevisiae rad50 strain growth inhibition; at 50.0 µM; stronger effect = higher value
Procedure, shortened: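 DNA repair mutant yeast, compound exposure, growth read-out; inhibition is taken relative to vehicle.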

[2] = NCI Yeast Anticancer Drug Screen. Data for the mec2-1 strain (AID 157); conditions: S. cerevisiae mec2-1 strain, at 50.0 µM, stronger effect = higher value
Procedure, shortened: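 Cells of the genetically defined mec2-1 yeast strain are incubated with test compound. Inhibition of growth is calculated against vehicle-treated controls.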

[3] = NCI Yeast Anticancer Drug Screen. Data for the sgs1 mgt1 strain (AID 161);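 also: 0% = growth of cultures given vehicle only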; conditions: S. cerevisiae sgs1 mgt1 strain, at 50.0 µM, stronger effect = higher value
Procedure, shortened: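 Mutant yeast exposed to compound; growth scored against vehicle-only wells.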

[4] = NCI Yeast Anticancer Drug Screen. Data for the cln2 rad14 strain (AID 165);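 also: 0% = growth equal to vehicle treated cultures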; conditions: S. cerevisiae cln2 rad14 strain, at 50.0 µM, stronger effect = higher value
Procedure, shortened: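 The screen exposed genetically defined yeast (cln2 rad14) to test compounds and scored growth inhibition relative to vehicle-treated controls.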

[5] = NCI Yeast Anticancer Drug Screen. Data for the bub3 strain (AID 167); conditions: S. cerevisiae bub3 mutant strain, at 50.0 µM, stronger effect = higher value
Procedure, shortened: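 In this screen, a yeast mutant lacking normal mitotic checkpoint function is challenged with compound. Relative growth versus vehicle gives the inhibition value.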

[6] = NCI Yeast Anticancer Drug Screen. Data for the mlh1 rad18 strain (AID 175); conditions: S. cerevisiae mlh1 rad18 strain growth inhibition; at 50.0 µM; stronger effect = higher value
Procedure, shortened: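 Compound-treated yeast growth, normalised to vehicle controls. Strain bears defined DNA repair mutations.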

Measured: growth inhibition

c1cncc(CSc2ncnc3nc[nH]c23)c1
inactive: [1] 11.8% | [2] -24.4% | [3] -20.1% | [4] -21.7% | [5] -48.4% | [6] -10.5%

CCCC(=O)Nc1ccc(N=Nc2ccccc2)cc1
inactive: [1] 8.15% | [2] 43.4% | [3] 58.3% | [4] -15.9% | [5] 46.1% | [6] 57.5%

CC(C)(C)OC(=O)NC(CSSCC(NC(=O)OC(C)(C)C)C(=O)O)C(=O)O (configuration not stated)
inactive: [1] -7.05% | [2] -10.2% | [3] -10.7% | [4] -3.45% | [5] -5.7% | [6] -6.4%

c1cc2nc(c1)CSCCCCCCCCSC2
inactive: [1] -3.25% | [2] 41% | [3] 17.8% | [4] -10.1% | [5] 55% | [6] 36%

CCC(=O)[C@H]1CC[C@H]2[C@@H]3CCC4=CC(=O)CC[C@]4(C)[C@H]3CC[C@]12C
inactive: [1] -7.6% | [2] 26.9% | [3] 32% | [4] 6.5% | [5] 37.5% | [6] 2.45%

CCCCS(=O)(=O)N(CCC)CCC
inactive: [1] 9.55% | [2] -13.6% | [3] 5.25% | [4] -18.1% | [5] -3.95% | [6] -13.3%

CC(=O)Nc1ccc(/C=N/NC(N)=O)cc1
inactive: [1] 16.4% | [2] 11.6% | [3] 19.8% | [4] 8.55% | [5] -0.7% | [6] 9.35%

CN1C(=O)N(C)C2(CCN(CCCCCCF)CC2)C1=O
inactive: [1] -10.2% | [2] -19.9% | [3] -34.2% | [4] -6.9% | [5] -18.6% | [6] -29.4%

CCOC(=O)C/C(C)=N/NS(=O)(=O)c1ccc(NC(C)=O)cc1
inactive: [1] -7.6% | [2] -19.6% | [3] 8.25% | [4] -9.3% | [5] -27.3% | [6] -24.8%

CCC1C(C#N)=C(O)NC(O)=C1C#N
inactive: [1] 25.8% | [2] 6.1% | [3] 11.8% | [4] 8.6% | [5] 19.2% | [6] -1.65%

Nc1nc(C(=O)O)c(N=Nc2ccccc2)c(=O)[nH]1
inactive: [1] 31.1% | [2] -10.2% | [3] 7.35% | [4] 24.4% | [5] -16.1% | [6] -20.8%

N=C(N)c1ccc(N=Nc2ccc(N)cc2N)cc1
inactive: [1] 7.4% | [2] -3.75% | [3] -7.45% | [4] 12.8% | [5] -5.25% | [6] -0.4%

COc1nnc(-c2ccccc2)c(-c2ccccc2)n1
inactive: [1] 13.2% | [2] 20.3% | [3] -2.25% | [4] -9.6% | [5] 25.5% | [6] 6.5%

O=C1c2ccccc2C(=O)N1CCNc1ccccc1[N+](=O)[O-]
inactive: [1] -9.25% | [2] -12.2% | [3] 7% | [4] -22.9% | [5] 6.5% | [6] -19.2%

Nc1ccc(C(=O)Nc2ccc(NC(=O)c3ccco3)c(O)c2)cc1
inactive: [1] 2.5% | [2] -11.3% | [3] 31.6% | [4] 13.4% | [5] 20.7% | [6] 10.1%

O=Cc1ccc(/C=C2\NC(=O)NC2=O)cc1
inactive: [1] -6.25% | [2] -7.9% | [3] -26.9% | [4] -0.05% | [5] -9.3% | [6] -5.55%

O=C1CCCCCCCS(=O)(=O)C1
inactive: [1] -8.55% | [2] -0.05% | [3] -4.75% | [4] -19.6% | [5] -4.95% | [6] -0.2%

CC(=O)OCC12C(OC(C)=O)C(=O)C3C(OC(C)=O)C14OC3(C)COC(=O)c1cccnc1C(C)C(C)C(=O)OC(C(OC(C)=O)C2OC(C)=O)C4(C)O (configuration not stated)
inactive: [1] -24.6% | [2] -31.4% | [3] -24.1% | [4] 7.85% | [5] -16.1% | [6] -85%

CCc1nc(N)nc(-c2nc(N)nc(CC)c2C)c1C
inactive: [1] 10.8% | [2] -2.4% | [3] -8.4% | [4] -7.8% | [5] -29.4% | [6] 15.8%

c1ccc2c(c1)n1nnnc1c1nnnn21
inactive: [1] 34.6% | [2] -10.4% | [3] 20.1% | [4] 23.7% | [5] 4.85% | [6] 24.4%

C/C(C=C(C#N)C#N)=C\c1ccc(F)cc1
inactive: [1] 14.9% | [2] 28.1% | [3] -2.1% | [4] 30.9% | [5] -7.3% | [6] 21.4%

OC1c2ccccc2-c2c(Cl)cc(Cl)cc21 (configuration not stated)
inactive: [1] 0.25% | [2] 6.1% | [3] 11.2% | [4] -45.9% | [5] 3.95% | [6] 1.95%

COc1cc(C(=O)NNC(=O)C2CCC(=O)N2Cc2ccccc2)cc(OC)c1OC (configuration not stated)
inactive: [1] 3.3% | [2] -4.6% | [3] -18% | [4] -4.45% | [5] -1.75% | [6] 28.4%

CN(C)c1ccc(/C=C2\Cc3ccccc3C2=O)cc1Br
inactive: [1] 19.6% | [2] -8% | [3] 1.45% | [4] 0.95% | [5] -8.55% | [6] 12.4%

Oc1ccc(-c2nc(-c3ccccc3)c(-c3ccccc3)[nH]2)cc1
inactive: [1] -23.1% | [2] -14.9% | [3] -1.1% | [4] -46.3% | [5] -8.3% | [6] 4.05%

CC(=O)Nc1c(C)cccc1F
inactive: [1] 2.35% | [2] 6.45% | [3] -3.95% | [4] 12.1% | [5] 3.3% | [6] -12.4%

CCCCCCCCCCCCCCCc1cc(=O)n(-c2ccc(NC(C)=O)cc2)n1C
inactive: [1] -2% | [2] -23.8% | [3] -12.6% | [4] 3.1% | [5] -1% | [6] -9.7%

Nc1nc(NCc2ccccc2)cc(=O)[nH]1
inactive: [1] 3.35% | [2] -20.8% | [3] -5.25% | [4] -0.4% | [5] -20.8% | [6] -2.75%

Nc1ccc(-c2ccc(N=C(/C=N/O)NO)cc2)cc1
inactive: [1] -7.05% | [2] -4.25% | [3] 2.4% | [4] -46% | [5] 12.2% | [6] -2.15%

CCCC1OCC(C)(CC)CO1 (configuration not stated)
inactive: [1] 27.6% | [2] -2.55% | [3] -4.9% | [4] 12% | [5] -9.65% | [6] -9.05%

ClC(Cl)C1OCCCO1
inactive: [1] -32.4% | [2] -17.4% | [3] -23.2% | [4] -41.1% | [5] 12.2% | [6] -8.25%

Cc1nn(C(=O)c2ccc(Cl)cc2)c2c1C(c1ccc(Cl)cc1)SC(N)=N2 (configuration not stated)
inactive: [1] 9.95% | [2] -21.2% | [3] 31.4% | [4] -24.9% | [5] -19.4% | [6] 12.9%

CC(C)/C(Cl)=N\OC(=O)Nc1ccc(C#N)cc1
inactive: [1] -22.4% | [2] 52% | [3] 51.2% | [4] 11% | [5] 60.1% | [6] 41%

CN(C)C(=O)NC(=S)N(C)C
inactive: [1] -4.05% | [2] -10.3% | [3] -9.85% | [4] -13.2% | [5] 4.05% | [6] 4.95%

CC1C=CCCC1COC(=O)C(=O)OCC1CC=CCC1C (configuration not stated)
inactive: [1] 32.7% | [2] 0.15% | [3] 28.1% | [4] 9.25% | [5] 31.9% | [6] 19.9%

O=C1Nc2ccccc2C2Cc3c([nH]c4ccccc34)CC12 (configuration not stated)
inactive: [1] 47% | [2] 20.1% | [3] 3.8% | [4] 31.1% | [5] 7.4% | [6] 20.9%

CC12CCC(=O)C=C1CCC1C2C(=O)CC2(C)C1CCC2(O)C(=O)Cn1c(=O)[nH]cc(F)c1=O (configuration not stated)
inactive: [1] 5.95% | [2] -5.8% | [3] 3.55% | [4] 5.65% | [5] -0.85% | [6] 2.3%

CCCc1ccc(OCC(=O)O)c(OC)c1
inactive: [1] -2.45% | [2] -1.25% | [3] 0.95% | [4] 4.4% | [5] -22.5% | [6] -7.45%

CCC(C)c1ccc(CCO)cc1 (configuration not stated)
inactive: [1] 27.2% | [2] 2.4% | [3] -10.2% | [4] 10% | [5] -6.65% | [6] 4.45%

N#CC(Nc1ccccc1)c1ccc(C(C#N)Nc2ccccc2)cc1 (configuration not stated)
inactive: [1] 3.2% | [2] 8.2% | [3] -45.2% | [4] -21.1% | [5] -16.2% | [6] -34.2%

CC1CN(C(=S)Nc2ccccc2)CCN1C(=S)Nc1ccccc1 (configuration not stated)
inactive: [1] -9% | [2] 8.7% | [3] 6.3% | [4] -42.9% | [5] 0.5% | [6] -7.6%

O=C1C2C3C=C4c5ccccc5N(c5ccccc5)C4(C2C(=O)N1c1ccc([N+](=O)[O-])cc1)[C@H]1C(=O)N(c2ccc([N+](=O)[O-])cc2)C(=O)[C@@H]31 (some centres not stated)
inactive: [1] 14.7% | [2] 22.1% | [3] 21.9% | [4] 13.2% | [5] 28% | [6] 19.1%
